Inconclusive results are not listed. The source made the active and inactive calls. Calls come from the whole dose curve; as a rule, active = well fitted curve in the direction sought with a large enough effect in the signal ratio, with a control signal flat (not every such curve was filed as active); inconclusive = small, poorly fitted or top-dose-only effect, or a change in a side signal; inactive = no such curve, though single readings can be large or run the other way; the % refers to the signal ratio.
Assay: qHTS Assay for Identification of Small Molecule Inducers of Hypoxia Response (AID 2120)
Conditions: hypoxia response reporter cells, beta-lactamase ratio readout; series mostly up to 104 µM
From the text: NIH Chemical Genomics Center [NCGC]
NIH Molecular Libraries Screening Centers Network [MLSCN]
National Institutes of Environmental Health Sciences [NIEHS]
National Toxicology Program [NTP]
Hypoxia-inducible factor-1 (HIF-1) is the major hypoxia-regulated transcription factor that controls cellular responses to low oxygen concentration. HIF-1 is composed of two subunits: hypoxia responsive HIF-1a and constitutively expressed HIF-1b, which is also known as aryl hydrocarbon receptor nuclear translocator. During hypoxic conditions, HIF-1a heterodimerizes with HIF-1b and translocates into the nucleus where the HIF-1 complex binds to the hypoxia-response element (HRE) and activates expression of target genes such as VEGF (vascular endothelial growth factor). The HIF-1 pathway is essential to normal growth and development, and is involved in the pathophysiology of cancer, inflammation, and ischemia.
Using a beta-lactamase reporter-gene under control of the hypoxia response element, a cell-based assay [CellSensor(TM) HRE-bla ME-180 developed by Invitrogen Corp.] was used to measure hypoxia-induced signaling. Library compounds were measured for their ability to induce the reporter gene activity. Compounds were screened in a titration series in 1536-well format. The inducers were identified based on the AC50 values derived from the screening data.
NCGC Assay Protocol Summary
2500 cells/5uL in Opti-MEM medium containing 0.5% dialyzed FBS, 0.1 mM NEAA, 1 mM sodium pyruvate and 10 mM HEPES was dispensed into 1536-well plates and cells were cultured at 37 degrees Celsius for 4-5 hours and then 23 nL of compounds or DMSO were delivered to each well using a pin tool. The plates were incubated at 37 degrees Celsius for 17 hours. 1 uL of CCF4-dye mixture was added to each well. After incubated at room temperature for 2.5 hours the plates were measured on an EnVision plate reader at Excitation 405nm, Emission1=460nm and Emission 2=530nm. The %Activity was determined from the ratio of 460nm/530nm.

Row | SMILES | outcome
1 | OC[C@H]1O[C@@H]2O[C@H]3[C@H](O)[C@@H](O)[C@@H](O[C@H]4[C@H](O)[C@@H](O)[C@@H](O[C@H]5[C@H](O)[C@@H](O)[C@@H](O[C@H]6[C@H](O)[C@@H](O)[C@@H](O[C@H]7[C@H](O)[C@@H](O)[C@@H](O[C@H]8[C@H](O)[C@@H](O)[C@@H](O[C@H]1[C@H](O)[C@H]2O)O[C@@H]8CO)O[C@@H]7CO)O[C@@H]6CO)O[C@@H]5CO)O[C@@H]4CO)O[C@@H]3CO | inactive
2 | COc1ccc(C(Cl)=C(c2ccc(OC)cc2)c2ccc(OC)cc2)cc1 | inactive
3 | COc1cc([C@H]2Oc3cc([C@H]4Oc5cc(O)cc(O)c5C(=O)[C@@H]4O)ccc3O[C@@H]2CO)ccc1O | inactive
4 | CCCCC(CC)COC(=O)c1ccc(N(C)C)cc1 (stereo unspecified) | inactive
5 | COc1ccc(C(=O)c2ccccc2)c(O)c1 | inactive
6 | O=C(O)c1ccc(S(=O)(=O)N(Cl)Cl)cc1 | inactive
7 | CCOc1ccc(NC(C)=O)cc1 | inactive
8 | C/C=C/c1ccc(O)c(OC)c1 | inactive
9 | CCOc1ccccc1C(N)=O | inactive
10 | NCCNc1cccc2ccccc12 | inactive
11 | NC(=O)c1ccccc1O | inactive
